In the supplement of paper PMC10338343:
± gives the standard deviation.

Key:
[1] = test system: MILI (PIWIL2) piRISC loaded with L1MC piRNA (26 nt); assay: pre-steady-state target cleavage rate (min^-1); guide: L1MC piRNA 5'p-UAACUAAAUACUAUGCAAGCUGUAGG; higher = faster piRNA-guided slicing of the target;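 note: 1 nM active piRISC with 0.1 nM target library at 33 °C single turnover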
Summary of the method: (§1)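 The pre-steady-state cleavage rate was calculated from a burst-and-steady-state fit. Data came from Cleave-'n-Seq, in which […] transcribed, DNA-blocked target RNA library was mixed with 1 nM active affinity-purified piRISC carrying one synthetic guide, with or without 500 nM GTSF1 partner protein, in HEPES–potassium acetate buffer at 33 °C for 0–8 or 0–960 min. Uncleaved targets were sequenced and normalised to depth and to weakly complementary targets, three trials were pooled, and k3 was capped at 0.0001 min^-1.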

[2] = test system: EfPiwi piRISC loaded with L1MC piRNA (26 nt); assay: pre-steady-state target cleavage rate (min^-1); auxiliary factor: 500 nM Ephydatia muelleri Gtsf1; guide: L1MC piRNA 5'p-UAACUAAAUACUAUGCAAGCUGUAGG; MIWI and MILI are mouse PIWI proteins and EfPiwi is from a freshwater sponge; tags in brackets are library labels; higher = faster piRNA-guided slicing of the target
Summary of the method: as §1

[3] = auxiliary factor: 500 nM mouse GTSF1
[4] = auxiliary factor: none (no GTSF1)

Row | Sequence | pre-steady-state target cleavage rate [1, 3] | pre-steady-state target cleavage rate [1, 4] | pre-steady-state target cleavage rate [2]
1 | UCCUGGAUCAGCUUGCAAAGUAUUUAGAUA | 0.126 ± 0.018 | 0.00353 ± 0.0024 | 0.00558 ± 0.0029
2 | UCCUCCAUACAGCUUGCAUAGUAUUUAGUUA | 0.171 ± 0.021 | 0.00652 ± 0.002 | 0.00733 ± 0.0027
3 | UCCUGCUACAGCUUGGUUAGUAUUUAGUAA | 0.148 ± 0.021 | 0.00357 ± 0.0022 | 0.00273 ± 0.0024
4 | UCCUGGUACAGCUUGCAUAGUAUUUAGUUUA | 0.375 ± 0.028 | 0.0152 ± 0.005 | 0.0765 ± 0.024
5 | UCCUCCUACAGCUUGCAUAGUAUUUAGUAUA | 0.258 ± 0.028 | 0.00757 ± 0.0027 | 0.00856 ± 0.0035
6 | UCCUGCUACAGCUAUGCAUAGUAUUUAGUUA | 0.257 ± 0.022 | 0.0069 ± 0.0021 | 0.012 ± 0.0044
7 | UCCUCCUAGAGCUUGCUUAGUAUUUAGUUA | 0.261 ± 0.014 | 0.00563 ± 0.0022 | 0.0217 ± 0.0064
8 | UCCUGGAAGAGCUUGCAUAGUAUUUAGAUA | 0.182 ± 0.034 | 0.00463 ± 0.0025 | 0.00519 ± 0.0023
9 | UCCUGGAUGUCCUUGCAUAGUAUUUAGAUA | 0.118 ± 0.018 | 0.00265 ± 0.0023 | 0.00461 ± 0.0029
10 | UCCUCCUUCUGCUUGCAUAGUAUUUAGUUA | 0.269 ± 0.018 | 0.00966 ± 0.002 | 0.11 ± 0.028
11 | UCCUCCUUCAGCUUGCUUAGUAUUUAGUUA | 0.286 ± 0.015 | 0.00762 ± 0.002 | 0.0651 ± 0.022
12 | UCCUGGAACAGCUUGCAUAGUAUUUAAGUUA | 0.195 ± 0.029 | 0.00781 ± 0.0028 | 0.0138 ± 0.0052
13 | UCCUGGUACCGCUUGCAUAGUAUUUAGUUA | 0.293 ± 0.037 | 0.0123 ± 0.0052 | 0.00412 ± 0.0035
14 | UCCUCCUACAGCUUGGAAAGUAUUUAGUUA | 0.141 ± 0.014 | 0.00715 ± 0.0023 | 0.0615 ± 0.013
15 | UCCUGGUACAGCUUGGAUAGUAUUUAGUUA | 0.206 ± 0.024 | 0.0152 ± 0.0038 | 0.0049 ± 0.0027
16 | UCCUGGAUGUCCUUGCAUACUAUUUAGUUA | 0.0324 ± 0.01 | 0.00339 ± 0.0025 | 0.00333 ± 0.0024
17 | UCCUGGAUGUCGUUGCAUAGUACUUAGUUA | 0.0399 ± 0.011 | 0.00463 ± 0.0029 | 0.00365 ± 0.0035
18 | UCCUGGAUCAGCUUGCAUAGUUUUAAGUUA | 0.0366 ± 0.008 | 0.00531 ± 0.0024 | 0.00285 ± 0.0028
19 | UCCUGGAUCAGCUUGGAUAGUAUUUAGUUA | 0.185 ± 0.013 | 0.00786 ± 0.0022 | 0.0092 ± 0.0025

Row | Sequence | pre-steady-state target cleavage rate [1, 3] | pre-steady-state target cleavage rate [1, 4] | pre-steady-state target cleavage rate [2]
20 | UCCUCCUACAGCUUGCAUGUAUUUAGUUA | 0.0804 ± 0.012 | 0.00283 ± 0.0027 | 0.00924 ± 0.0046
21 | UCCUGGUACAGCUUGCAUAGUAUUUGGUUA | 0.205 ± 0.033 | 0.0142 ± 0.0043 | 0.00525 ± 0.002
22 | UCCUGGAUGAGCUGUGCAUAGUAUUUAGUUA | 0.191 ± 0.013 | 0.0151 ± 0.0044 | 0.0255 ± 0.0063
23 | UCCUGGAUCAGCUUGCAUAGUAUUUAGAUUA | 0.0478 ± 0.011 | 0.00315 ± 0.0026 | 0.00483 ± 0.0016
24 | UCCUGCUUCAGCUUGCUUAGUAUUUAGUUA | 0.287 ± 0.011 | 0.00807 ± 0.0021 | 0.0238 ± 0.0068
25 | UCCUGGUACUGGUUGCAUAGUAUUUAGUUA | 0.162 ± 0.042 | 0.0125 ± 0.0045 | 0.0054 ± 0.0031
26 | UCCUGGAAGUGCUUGCAUAGUAUUUAGUUA | 0.127 ± 0.013 | 0.00836 ± 0.0022 | 0.00537 ± 0.0019
27 | UCCUGCAACAGCUUGCAUAGUAUUAAGUUA | 0.344 ± 0.039 | 0.00432 ± 0.0031 | 0.00881 ± 0.0022
28 | UCCUGGAUCAGCUUGCUUAGUAUUAAGUUA | 0.129 ± 0.016 | 0.00516 ± 0.0021 | 0.00376 ± 0.0025
29 | UCCUGCUUCAGGUUGCAUAGUAUUUAGUUA | 0.235 ± 0.015 | 0.0111 ± 0.003 | 0.0664 ± 0.015
30 | UCCUGGAACAGCUUCGAUAGUAUUUAGUUA | 0.262 ± 0.015 | 0.00483 ± 0.0022 | 0.00251 ± 0.0023
31 | UCCUGGUACAGCUGUGCAUAGUAUUUAGUUA | 0.238 ± 0.019 | 0.0118 ± 0.0046 | 0.00903 ± 0.0034
32 | UCCUGGAACAGCUUGCAUAGUAUUUAGUUG [g2:g23:cont:t1G] | 0.252 ± 0.024 | 0.00663 ± 0.0021 | 0.0115 ± 0.0034
33 | UCCUGGAUGUGCUUGCAUAGUAUUUUGUUA | 0.0696 ± 0.019 | 0.00381 ± 0.0032 | 0.00341 ± 0.0026
34 | UCCUCCUACAGCUUGUCAUAGUAUUUAGUUA | 0.258 ± 0.015 | 0.00407 ± 0.0019 | 0.0546 ± 0.016
35 | UCCUGCUUCAGCAUGCAUAGUAUUUAGUUA | 0.291 ± 0.015 | 0.0121 ± 0.0034 | 0.0186 ± 0.0047
36 | UCCUGGAACAGCUUGGAUAGUAUAUAGUUA | 0.215 ± 0.027 | 0.00403 ± 0.0027 | 0.00939 ± 0.0043
37 | UCCUGGAUGAGCUUGCAUAGUAUUUAGUA | 0.223 ± 0.025 | 0.00747 ± 0.0025 | 0.00405 ± 0.0032
38 | UCCUGCUACACCUUGCUUAGUAUUUAGUUA | 0.2 ± 0.017 | 0.00572 ± 0.0028 | 0.00903 ± 0.0035

Row | Sequence | pre-steady-state target cleavage rate [1, 3] | pre-steady-state target cleavage rate [1, 4] | pre-steady-state target cleavage rate [2]
39 | UCCUGGAUGAGCUUGUAUAGUAUUUAGUUA | 0.181 ± 0.015 | 0.0088 ± 0.0033 | 0.0538 ± 0.014
40 | UCCUCCAAGAGCUUGCAUAGUAUUUAGUUA | 0.276 ± 0.013 | 0.007 ± 0.0024 | 0.0523 ± 0.014
41 | UCCUCCUACACGAUGCAUAGUAUUUAGUUA | 0.267 ± 0.011 | 0.00666 ± 0.0022 | 0.0593 ± 0.017
42 | UCCUCCUACAGCUUGCAUAGUAAAUAGUUA | 0.201 ± 0.022 | 0.00285 ± 0.0028 | 0.00735 ± 0.0032
43 | UCCUGGAACAGCUACCAUAGUAUUUAGUUA | 0.174 ± 0.016 | 0.00403 ± 0.0022 | 0.00309 ± 0.0026
44 | UCCUGGAACUCCUUGCAUAGUAUUUAGUUA | 0.238 ± 0.02 | 0.00487 ± 0.0017 | 0.0352 ± 0.009
45 | UCCUGGAACAGCUUGCAUAGUAUUUAGGUUA | 0.23 ± 0.041 | 0.00413 ± 0.0032 | 0.00305 ± 0.0027
46 | UCCUCCUUCACCUUGCAUAGUAUUUAGUUA | 0.212 ± 0.028 | 0.00635 ± 0.0025 | 0.0605 ± 0.021
47 | UCCUGGAACAGCAAGCAUAGUAUUUAGUUA | 0.275 ± 0.018 | 0.00588 ± 0.0024 | 0.00853 ± 0.0027
48 | UCCUGGUACAGCUUGAAUAGUAUUUAGUUA | 0.302 ± 0.055 | 0.00915 ± 0.0046 | 0.0053 ± 0.0028
49 | UCCUCCUUCAGCUUGCAUUGUAUUUAGUUA | 0.226 ± 0.019 | 0.00662 ± 0.002 | 0.0307 ± 0.0077
50 | UCCUGGAGCAGCUUGCAUAGUAUUUAGUUA | 0.333 ± 0.021 | 0.0118 ± 0.0032 | 0.101 ± 0.024
51 | UCCUGGAUGUCGAUGCAUAGUAUUUAGUUA [g2:g17:cont:t1A] | 0.124 ± 0.017 | 0.0067 ± 0.0017 | 0.00648 ± 0.0023
52 | UCCUGCUACUGCUUGCAUAGUAUUAAGUUA | 0.151 ± 0.02 | 0.00322 ± 0.0028 | 0.00584 ± 0.0021
53 | UCCUGGAUGACUUGCAUAGUAUUUAGUUA | 0.171 ± 0.014 | 0.004 ± 0.0027 | 0.0058 ± 0.0023
54 | UCCUGGAUCAGCUUGCAUAGUAAUUAGUAA | 0.0974 ± 0.021 | 0.00485 ± 0.0021 | 0.00487 ± 0.0027
55 | UCCUGGAUGUGCUAGCAUAGUAUUUAGUUA | 0.125 ± 0.013 | 0.00747 ± 0.0023 | 0.00573 ± 0.0027
56 | UCCUGCUACAGCUAGCUUAGUAUUUAGUUA | 0.227 ± 0.018 | 0.00468 ± 0.0023 | 0.00973 ± 0.0029
